Compounds without any hit were thinned out: in the full panel of roughly 83,000, 20% have a hit.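 Treatment: one concentration, 48 hours, 96-well format. Scoring: percent growth, with anything below 10 considered active.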 Activity calls are given as the source filed them.
Legend:
Assay in all cases: NCI-60 one-dose screen, 48 h (100 = growth as untreated, 0 = no growth, -100 = all killed)
SK-MEL-2 melanoma = details: 10 µM unless noted
EKVX NSCLC = details: 10 µM unless noted
SN12C renal = details: 10 µM unless noted
UO-31 renal = details: 10 µM unless noted
TK-10 renal = details: 10 µM unless noted
CAKI-1 renal = details: 10 µM
A498 renal = details: 10 µM unless noted
CCRF-CEM leukemia = details: 10 µM unless noted
MOLT-4 leukemia = details: 10 µM unless noted
ACHN renal = details: 10 µM unless noted

Measured: growth

CC(=O)Nc1ccc(OC(=O)c2ccccc2O)cc1
inactive: SK-MEL-2 melanoma 147% | EKVX NSCLC 93.4% | SN12C renal 102% | UO-31 renal 88.7% | TK-10 renal 128% | CAKI-1 renal 91.3% | A498 renal 84.5% | CCRF-CEM leukemia 95.9% | MOLT-4 leukemia 96.2%

COc1cc(NS(=O)(=O)c2ccc(N)cc2)ncn1
inactive: SK-MEL-2 melanoma 160% | EKVX NSCLC 102% | SN12C renal 93.8% | UO-31 renal 86.2% | TK-10 renal 130% | CAKI-1 renal 94.6% | A498 renal 106% | CCRF-CEM leukemia 105% | MOLT-4 leukemia 99.6%

CCN(CC)CC(=O)Nc1c(C)cccc1C
inactive: SK-MEL-2 melanoma 104% | EKVX NSCLC 85.2% | SN12C renal 98.8% | UO-31 renal 83.2% | TK-10 renal 116% | CAKI-1 renal 94.3% | A498 renal 102% | CCRF-CEM leukemia 103% | MOLT-4 leukemia 104%

CC(CN(C)C)CN1c2ccccc2CCc2ccccc21 (stereo unspecified)
inactive: SK-MEL-2 melanoma 88.8% | EKVX NSCLC 80.6% | SN12C renal 73.7% | UO-31 renal 38.9% | TK-10 renal 87.2% | CAKI-1 renal 70.6% | A498 renal 104% | CCRF-CEM leukemia 87.1% | MOLT-4 leukemia 81.2%

COC(=O)Nc1nc2ccc(Sc3ccccc3)cc2[nH]1
inactive: SK-MEL-2 melanoma 53% | EKVX NSCLC 57.1% | SN12C renal 44.6% | UO-31 renal 34.6% | TK-10 renal 65.6% | CAKI-1 renal 39.1% | A498 renal 13.9% | CCRF-CEM leukemia 10.7%

Cc1ccc(N(CC2=NCCN2)c2cccc(O)c2)cc1
inactive: SK-MEL-2 melanoma 107% | EKVX NSCLC 90.2% | SN12C renal 94.6% | UO-31 renal 79.7% | TK-10 renal 102% | CAKI-1 renal 90% | A498 renal 93.8% | CCRF-CEM leukemia 98.5% | MOLT-4 leukemia 97.7%

COc1cc([C@@H]2c3cc4c(cc3C(OC3O[C@@H]5COC(C)O[C@H]5[C@H](O)[C@H]3O)C3COC(=O)[C@@H]32)OCO4)cc(OC)c1O (stereo partly specified)
inactive: SK-MEL-2 melanoma 74.6% | EKVX NSCLC 57.8% | SN12C renal 13% | UO-31 renal 64.3% | TK-10 renal 72.5% | A498 renal 36.2%
active: CAKI-1 renal 9.12% | CCRF-CEM leukemia 6.56% | MOLT-4 leukemia 2.96%

CCOC(=O)c1noc2c1CCc1cn(Cc3cc(OC)cc(OC)c3)cc1-2
inactive: SK-MEL-2 melanoma 92.1% | EKVX NSCLC 98.1% | SN12C renal 107% | UO-31 renal 84% | TK-10 renal 81.7% | A498 renal 107% | CCRF-CEM leukemia 102% | MOLT-4 leukemia 79.5%

COc1cc(C(=O)NNC(=O)c2ccccc2O)cc(OC)c1OC
inactive: SK-MEL-2 melanoma 80.2% | EKVX NSCLC 103% | SN12C renal 98.4% | UO-31 renal 74.3% | TK-10 renal 85.6% | A498 renal 75.8% | CCRF-CEM leukemia 89.4%

CCCCCCCCN(CCCCCCCC)CC(O)c1cc(-c2ccccc2)nc2ccc(OC)cc12 (stereo unspecified)
inactive: SK-MEL-2 melanoma 78.1% | EKVX NSCLC 94.6% | SN12C renal 39.9% | UO-31 renal 42.4% | TK-10 renal 91.7% | A498 renal 83.4%
active: CCRF-CEM leukemia 4.59% | MOLT-4 leukemia 9.81%

CN(C)CCCOc1c(Br)cc(/C=C/C(=O)N(C)CCc2cc(Br)c(OCCCN(C)C)c(Br)c2)cc1Br
inactive: SK-MEL-2 melanoma 89.3% | EKVX NSCLC 78.7% | SN12C renal 72.8% | UO-31 renal 65.7% | TK-10 renal 106% | A498 renal 60.5%
active: CCRF-CEM leukemia 4.13% | MOLT-4 leukemia -1.09%

Nc1nc(=S)ss1
inactive: SK-MEL-2 melanoma 109% | EKVX NSCLC 108% | SN12C renal 97.7% | UO-31 renal 95.4% | TK-10 renal 108% | ACHN renal 109% | CCRF-CEM leukemia 109% | MOLT-4 leukemia 90.4%

Oc1ccc(Cl)cc1Sc1cc(Cl)ccc1O
inactive: SK-MEL-2 melanoma 94.1% | EKVX NSCLC 103% | SN12C renal 86.3% | UO-31 renal 74.6% | TK-10 renal 104% | ACHN renal 90.1% | CCRF-CEM leukemia 96.7% | MOLT-4 leukemia 80.9%

CC1CCc2cc(F)cc3c(=O)c(C(=O)O)cn1c23 (stereo unspecified)
inactive: SK-MEL-2 melanoma 125% | EKVX NSCLC 91.4% | SN12C renal 98.2% | UO-31 renal 78.5% | TK-10 renal 103% | CAKI-1 renal 81% | A498 renal 88.1% | CCRF-CEM leukemia 109% | MOLT-4 leukemia 97.3%

CC(C)(c1ccc(OCC(O)CNCc2ccco2)cc1)c1ccc(OCC(O)CNCc2ccco2)cc1 (stereo unspecified)
inactive: SK-MEL-2 melanoma 94.4% | EKVX NSCLC 92.1% | SN12C renal 87.6% | UO-31 renal 66.3% | TK-10 renal 93.1% | A498 renal 68.9% | CCRF-CEM leukemia 72.9% | MOLT-4 leukemia 67.1%

Cc1cc(C)c(O)c(C(=O)CC(Br)C(=O)O)c1 (stereo unspecified)
inactive: SK-MEL-2 melanoma 89.5% | EKVX NSCLC 99.4% | SN12C renal 110% | UO-31 renal 77.7% | TK-10 renal 107% | A498 renal 117% | CCRF-CEM leukemia 65.2% | MOLT-4 leukemia 88.5%

CCn1c(C)nc([N+](=O)[O-])c1Sc1nc(N)nc2nc[nH]c12
inactive: SK-MEL-2 melanoma 40.5% | EKVX NSCLC 38.9% | SN12C renal 33% | UO-31 renal 37.5% | TK-10 renal 34.5% | A498 renal 57% | CCRF-CEM leukemia 11.8% | MOLT-4 leukemia 14.3%

Nc1nccc(=S)[nH]1
inactive: SK-MEL-2 melanoma 97.7% | EKVX NSCLC 101% | SN12C renal 101% | UO-31 renal 98.3% | TK-10 renal 95.6% | A498 renal 108% | CCRF-CEM leukemia 113% | MOLT-4 leukemia 92.8%

Cc1cc(Nc2ccc(Cl)c(Cl)c2)nc(N)n1
inactive: SK-MEL-2 melanoma 102% | EKVX NSCLC 54.7% | SN12C renal 106% | UO-31 renal 86.2% | TK-10 renal 87.3% | A498 renal 78.8% | CCRF-CEM leukemia 98.5% | MOLT-4 leukemia 78.8%

Nc1ncnc2c1c(C(F)(F)F)cn2[C@@H]1O[C@H](CO)[C@@H](O)[C@H]1O
active: SK-MEL-2 melanoma -42.6% | EKVX NSCLC 3.57% | UO-31 renal 2.15% | TK-10 renal 4.15% | A498 renal -43.2% | CCRF-CEM leukemia 5.79% | MOLT-4 leukemia 0.0629%
inactive: SN12C renal 15.7%

Cc1cc(SCc2ccc(Cl)cc2Cl)nc(SCc2ccc(Cl)cc2Cl)n1
inactive: SK-MEL-2 melanoma 103% | EKVX NSCLC 88.5% | SN12C renal 112% | UO-31 renal 97.5% | TK-10 renal 94.9% | A498 renal 98.7% | CCRF-CEM leukemia 108% | MOLT-4 leukemia 104%

COc1ccc2c(-c3ccc(F)cc3)c(C#N)c(=NC(C)=O)oc2c1
inactive: SK-MEL-2 melanoma 26.5% | EKVX NSCLC 62.8% | SN12C renal 56.9% | UO-31 renal 50.4% | TK-10 renal 78.1% | A498 renal 18.1% | CCRF-CEM leukemia 13.1% | MOLT-4 leukemia 29.6%

COc1ccc(-c2nnc(SCC(=O)Nc3ccc(C(=O)/C=C/c4ccc(Cl)cc4)cc3)o2)cc1OC
inactive: SK-MEL-2 melanoma 72% | EKVX NSCLC 80.2% | SN12C renal 47.8% | UO-31 renal 72.3% | TK-10 renal 52.8% | A498 renal 88.7% | CCRF-CEM leukemia 65.1% | MOLT-4 leukemia 41.1%

Cc1ccc(NC(=O)CN2CCOCC2)cc1Cl
inactive: SK-MEL-2 melanoma 95.1% | EKVX NSCLC 93.2% | SN12C renal 93.1% | UO-31 renal 90.4% | TK-10 renal 95.6% | A498 renal 61.3% | CCRF-CEM leukemia 78.9% | MOLT-4 leukemia 90.2%

COc1cc(Br)c(-c2nc(-c3ccccc3)c(-c3ccccc3)n2Cc2ccccc2)cc1OC
inactive: SK-MEL-2 melanoma 44.8% | EKVX NSCLC 47.9% | SN12C renal 66.5% | UO-31 renal 30.4% | TK-10 renal 62.3% | A498 renal 73.8% | CCRF-CEM leukemia 54.3% | MOLT-4 leukemia 23.4%

COc1ccc(/C(Cl)=N/N=C(\Cl)c2cc(OC)c(OC)c(OC)c2)cc1OC(C)=O
inactive: SK-MEL-2 melanoma 92.3% | EKVX NSCLC 111% | SN12C renal 96.1% | UO-31 renal 65.5% | TK-10 renal 81.1% | A498 renal 90.2% | CCRF-CEM leukemia 94.4% | MOLT-4 leukemia 82.4%

CCn1cc(C(=O)O)c(=O)c2cc(F)c(N3CCN(CC(=O)Nc4ccc(C(C)=O)cc4)CC3)cc21
inactive: SK-MEL-2 melanoma 92.8% | EKVX NSCLC 103% | SN12C renal 98.9% | UO-31 renal 93.6% | TK-10 renal 89.3% | A498 renal 95.5% | CCRF-CEM leukemia 98.7% | MOLT-4 leukemia 97.6%

CCOC(=O)C1=C(N)Oc2cc(OC)ccc2C1c1ccc(F)c(F)c1 (stereo unspecified)
active: A498 renal 4.52%
inactive: SK-MEL-2 melanoma 11.8% | EKVX NSCLC 40.1% | SN12C renal 47.1% | UO-31 renal 44.2% | TK-10 renal 63.3% | CCRF-CEM leukemia 20.4% | MOLT-4 leukemia 28.6%

COc1ccccc1C(OC(C)=O)OC(C)=O
inactive: SK-MEL-2 melanoma 90.7% | EKVX NSCLC 99% | SN12C renal 111% | UO-31 renal 89.9% | TK-10 renal 91.1% | A498 renal 113% | CCRF-CEM leukemia 113% | MOLT-4 leukemia 103%

Cc1cccc(Cc2cnc(NC(=O)CCc3ccc(C)o3)s2)c1
inactive: SK-MEL-2 melanoma 30.6% | EKVX NSCLC 43.8% | SN12C renal 31.1% | UO-31 renal 34% | TK-10 renal 63.6%
active: A498 renal -11.7% | CCRF-CEM leukemia 5.94% | MOLT-4 leukemia 8.52%

— PubChem BioAssay (NCI)
